Reference: PubChem BioAssay AID463173 (ICCB-Longwood Screening Facility, Harvard Medical School, 2010)
Screen size: about 52,000 compounds; about 1,700 (3.3%) were called active. What follows is part of a selection rich in actives, with near analogues and random picks from the rest. Unmarked numbers belong to inactive results. Rule as the data show it: active = survival mostly below about 52% (no sharp cut-off); inactive = mostly above about 56%.

Each compound was assayed on Wild type (assay: S. aureus survival, RN4220 and DeltatarO strains – OD600, teichoic acid synthesis inhibitors, primary screen (AID 463173)). Conditions: S. aureus RN4220 wild type/DeltatarO growth, OD600, 18 h, active compounds read low, screened at 18.75 µg/mL (by protocol).

Compared with Cc1ccc(CNC(=O)CN2N=C(c3ccc(C)cc3)CCC2=O)cc1, Cc1ccc(-c2nc(CS(=O)CC(=O)NCc3ccccc3Cl)c(C)o2)cc1 (configuration not stated) is lower in survival: 80% for the first, 72% for the second.

Compared with Cc1cc(Sc2ccc(Cl)cc2)nc2ccccc12, Cc1ccc(C(=O)COC(=O)c2cc(-c3ccc(Cl)cc3)nc3ccccc23)cc1 is higher in survival: 50% for the first, 117% for the second.

Going from CCCCN(C)CCCNC(=O)c1cc(-c2cccnc2)nc2ccccc12 to CCCCN(CC)c1nc(-c2ccccc2F)nc2ccccc12, the survival falls from 77% to 71%.

Compared with Cc1cc(N(C)Cc2ccccc2)n2nc(-c3ccc(C(C)(C)C)cc3)nc2n1, O=c1cc(-c2ccccc2)nc(SCc2nc(-c3ccc(C(F)(F)F)cc3)no2)[nH]1 is higher in survival: 77% for the first, 150% for the second.

Compared with COc1ccccc1Nc1nc(-c2ccccc2F)nc2ccccc12, CCN(CC)c1nc(-c2ccccc2)nc2ccccc12 is higher in survival: 73% for the first, 108% for the second.

First: CCCCc1nc2ccccc2c(C(=O)O)c1C
Second: CCn1nc(CC(=O)Nc2nnc(CC(=O)N3CCCC3)s2)c2ccccc2c1=O
The survival of the first is higher: 106% for the first, 95% for the second.

Compared with COc1ccc(-n2ccnc2SCC(=O)Nc2ccc(F)cc2F)cc1, COc1ccc(NC(=O)CSc2ncc3c(n2)-c2cc(Cl)ccc2N(Cc2ccccc2F)S3(=O)=O)cc1 is lower in survival: 143% for the first, 65% for the second.

Compared with Cc1ccccc1NC(=O)CSc1ncc2c(n1)-c1ccccc1N(C)S2(=O)=O, Cc1ccccc1Nc1c(-c2ccc(Cl)s2)nc2cccc(C)n12 is lower in survival: 99% for the first, 80% for the second.

Compared with CCN(C(=O)c1sc2nc3n(c(=O)c2c1C)CCCCC3)c1ccc(OC)cc1, COc1ccc(-c2cn3c(n2)sc2cc(C(=O)NCCCN4CCCCC4)ccc23)cc1 is lower in survival: 83% for the first, 81% for the second.

Compared with CCN(C(=O)C1CCC(CNS(=O)(=O)c2cccc3nsnc23)CC1)c1cccc(C)c1 (configuration not stated), Cc1ccc(C)c(S(=O)(=O)n2nnc3ccccc32)c1 is higher in survival: 86% for the first, 104% for the second.

Compared with N#Cc1c(/N=C/c2ccc3c(c2)OCO3)oc(-c2ccccc2)c1-c1ccccc1, COc1ccc(C2=NN(C(C)=O)C(c3cn(-c4ccccc4)nc3-c3cccs3)C2)cc1 (configuration not stated) is higher in survival: 115% for the first, 127% for the second.

First: COc1cccc(CNC(=O)Cn2c(=O)nc(-c3ccccc3F)c3cc(Cl)ccc32)c1
Second: CCOC(=O)N1CCc2c(sc3c2c(=O)n(-c2ccc(Cl)cc2)c(=O)n3Cc2cccc(OC)c2)C1
The survival of the first is lower: 82% for the first, 120% for the second.

First: O=C(COc1ccccc1)NS(=O)(=O)c1ccc(N=NN2CCOCC2)cc1
Second: Cc1ccc(C)c(NC(=O)NCc2ccc3c(c2)CCN3C(=O)c2ccccc2)c1
The survival of the first is higher: 105% for the first, 66% for the second.

Compared with Cc1ccc(CNC(=O)C(=O)Nc2c3c(nn2-c2ccccc2)CSC3)cc1, Cc1ccc(CCNC(=O)Cn2c(-c3cccs3)cc3ccccc32)cc1 is higher in survival: 82% for the first, 119% for the second.

Going from CCc1ccccc1NC(=O)CC1NCCNC1=O (configuration not stated) to O=C(CCS(=O)(=O)c1cc2c(cc1Cl)NC(=O)CO2)NCc1ccccc1Cl, the survival rises from 87% to 88%.

Compared with O=C(Nc1cccc(C(F)(F)F)c1)C1CCN(S(=O)(=O)c2cccs2)CC1, O=C(COCc1cc(-c2ccc(F)cc2)on1)Nc1cccc(C(F)(F)F)c1 is lower in survival: 92% for the first, 77% for the second.

First: Cc1ccc(Cl)cc1N1CCN(CCCNC(=O)c2ccc3nc(N4CCCCC4)sc3c2)CC1
Second: Cc1ccc(C)c(N2CCN(CCCNC(=O)c3ccc4nc(N5CCCCC5)sc4c3)CC2)c1
The survival of the first is lower: 45% for the first, 76% for the second.

Compared with CC1CCN(c2nc3ccc(C(=O)N4CCN(c5ccccc5)CC4)cc3s2)CC1, Cc1ccc(Cl)cc1N1CCN(C(=O)c2ccc3nc(N4CCC(C)CC4)sc3c2)CC1 is lower in survival: 64% for the first, 16% for the second.

Going from O=C(O)CCc1ccc(-c2cccs2)n1CC(=O)Nc1ccccc1C(F)(F)F to CCOC(=O)c1cc(-c2ccccc2)n(CC(=O)Nc2cc(Cl)c(OC)cc2OC)c1C, the survival rises from 105% to 128%.

First: COc1ccc(OC)c(NC(=O)N2CCC(CN3CCCCC3)CC2)c1
Second: COc1ccc(-c2cn3c(n2)sc2cc(C(=O)NCCCN4CCCCCC4)ccc23)cc1
The survival of the first is higher: 70% for the first, 66% for the second.

Compared with O=C(NCC(c1cccs1)S(=O)(=O)c1cccs1)c1c(F)cccc1F (configuration not stated), O=C(c1ccccc1)N(Cc1ccco1)Cc1cccs1 is higher in survival: 71% for the first, 82% for the second.

First: COCCCNC(=O)C1CCN(Cc2cc3ccccc3n2Cc2ccccc2C)CC1
Second: CCn1c(CN2CCCCC2)nc2cc(NC(=O)COc3ccccc3C(C)(C)C)ccc21
The survival of the first is lower: 78% for the first, 122% for the second.

First: C=CCC1Cc2ccccc2C(CC=C)N1 (configuration not stated)
Second: CCc1cc(=O)[nH]c(SCc2nc(-c3ccccc3)no2)n1
The survival of the first is higher: 100% for the first, 87% for the second.

Going from CCN1CCN(CCCNC(=O)c2ccc3c(c2)sc2nc(-c4ccc(C)cc4)cn23)CC1 to CCCN1CCN(CCCNC(=O)c2ccc3c(c2)sc2nc(-c4ccc(C)cc4)cn23)CC1, the survival falls from 29% to 20%.

Going from CC1CCCCN1CCCNC(=O)c1ccc2c(c1)sc1nc(-c3ccc(F)cc3)cn12 (configuration not stated) to O=C(NCCCN1CCCCC1)c1ccc2c(c1)sc1nc(-c3ccc(F)cc3)cn12, the survival rises from 26% to 43%.

Compared with CCCCNC(=O)c1ccc(-c2nc(CS(=O)(=O)c3ccc(C)cc3)c(C)o2)cc1, Cc1ccc(C(=O)c2cn(Cc3ccc(F)cc3)c3nc(C)ccc3c2=O)cc1 is higher in survival: 83% for the first, 95% for the second.

Going from O=C(NCCN1CCOCC1)N1CCNC1=O to COc1ccc(N2CCN(C(=O)CCS(=O)(=O)c3cc4c(cc3Cl)NC(=O)CO4)CC2)cc1, the survival falls from 110% to 85%.

First: CC1(C)N=C2C(=[N+]1[O-])CCC/C2=N/O
Second: CC(C)N1CCc2nc(SCC(=O)Nc3cccc(F)c3)[nH]c(=O)c2C1
The survival of the first is higher: 110% for the first, 83% for the second.

Going from Cc1ccc(NC(=O)Cn2c(=O)n(CCC(C)C)c(=O)c3cccnc32)cc1C to Cc1cccc(C)c1Nc1c(-c2ccccn2)nc2c(C)cccn12, the survival falls from 90% to 77%.

First: Cc1ccc2nc(SCc3nc(-c4ccccc4C)no3)[nH]c2c1
Second: COc1ccc(-c2noc(CSc3nc4ccc(C)cc4[nH]3)n2)cc1
The survival of the first is lower: 27% for the first, 47% for the second.

First: CCc1cc(=O)[nH]c(SCc2nc(-c3cccc(Cl)c3)no2)n1
Second: CCCc1cc(=O)[nH]c(SCc2nc(-c3ccc(C)cc3)no2)n1
The survival of the first is lower: 22% for the first, 73% for the second.

First: Cc1cccc(-c2noc(CSc3nc(-c4ccc(F)cc4)cc(=O)[nH]3)n2)c1
Second: O=c1cc(-c2ccc(F)cc2)nc(SCc2nc(-c3ccccc3Cl)no2)[nH]1
The survival of the first is lower: 82% for the first, 121% for the second.

Going from Cc1nc2ccc(S(=O)(=O)NC(C(=O)NCc3ccc(Cl)cc3)C(C)C)cc2s1 (configuration not stated) to Cc1ccc(C(=O)c2cn(Cc3ccc(Cl)cc3)c3nc(C)ccc3c2=O)cc1, the survival falls from 133% to 53%.

Going from COc1cc(NC(=O)CN(c2cc(C)cc(C)c2)S(=O)(=O)c2c(C)[nH]c(=O)[nH]c2=O)cc(OC)c1 to CCOCCc1nnc(NC(=O)C(=O)c2cc(C)n(-c3ccc(C)cc3C)c2C)s1, the survival rises from 83% to 85%.

Compared with Cc1cccc(NC(=O)C2CCN(c3nnc(-n4c(C)ccc4C)s3)CC2)c1C, Cc1ccc(-c2nc3ccc(Cl)cn3c2Nc2ccccc2C)s1 is lower in survival: 132% for the first, 94% for the second.

Compared with CCOC(=O)c1ccc(NS(=O)(=O)c2cc(Br)cc3c2N(C(C)=O)C(C)C3)cc1 (configuration not stated), Cc1ccc(Nc2c(-c3ccc(C)s3)nc3ccccn23)cc1 is lower in survival: 83% for the first, 31% for the second.

Fc1ccc(Nc2c(-c3ccco3)nc3ccccn23)cc1 and Cc1ccccc1Nc1c(-c2ccc(Cl)s2)nc2c(C)cccn12 are the same in survival: 69% for the first, 69% for the second.

For CCc1nnc(SCc2nc(-c3ccc(OC)cc3)oc2C)c2cc3sccc3n12, the survival was 86%.

For CCN(CC)c1nc(-c2ccc(C(C)(C)C)cc2)nc2ccccc12, the survival was -2% (active).
CCCCN(CCCC)c1nc(-c2ccccc2)nc2ccccc12 was tested, and the survival was -3% (active).
In the case of CC(C)CN(CC(C)C)c1nc(-c2ccc(Cl)cc2)nc2ccccc12, the survival is reported as -1% (active).
In the case of CCCN(CCC)c1nc(-c2ccccc2F)nc2ccccc12, the survival is reported as 1% (active).
In the case of Cc1cccc(N2CCN(C(=O)c3ccc4nc(N5CCC(C)CC5)sc4c3)CC2)c1C, the survival is reported as 1% (active).
Cc1ccc(C)c(N2CCN(CCCNC(=O)c3ccc4nc(N5CCC(C)CC5)sc4c3)CC2)c1 was tested, and the survival was 1% (active).
With Cc1ccc(-c2cn3c(n2)sc2cc(C(=O)NCCCN4CCCCCC4)ccc23)cc1 the survival was -1% (active).
Cc1ccc(-c2cn3c(n2)sc2cc(C(=O)NCCCN4CCCCC4)ccc23)cc1 was tested, and the survival was -1% (active).
In the case of CCC1CCCCN1CCCNC(=O)c1ccc2c(c1)sc1nc(-c3ccc(F)cc3)cn12 (configuration not stated), the survival is reported as 6% (active).
In the case of CCCc1cc(=O)[nH]c(SCc2nc(-c3ccccc3)no2)n1, the survival is reported as -2% (active).
Cc1ccc2nc(SCc3nc(-c4ccc(Cl)cc4)no3)[nH]c2c1 was tested, and the survival was -4% (active).
With Cc1ccccc1-c1noc(CSc2nc(-c3ccc(F)cc3)cc(=O)[nH]2)n1 the survival was 10% (active).
For CCc1cc(=O)[nH]c(SCc2nc(-c3ccc(C(F)(F)F)cc3)no2)n1, the survival was 0% (active).
In the case of Cc1ccc(Cn2cc(C(=O)c3ccc(C)cc3)c(=O)c3ccc(C)nc32)cc1, the survival is reported as 20% (active).
For Cc1ccc(-c2nc3c(C)cccn3c2Nc2ccccc2C)s1, the survival was -2% (active).
In the case of Cc1ccccc1Nc1c(-c2ccco2)nc2c(C)cccn12, the survival is reported as 1% (active).
With Cc1ccc(-c2nc3ccccn3c2Nc2ccccc2C)s1 the survival was 11% (active).
